Screening results (PubChem)
This is one part of a sample in which hits are shown more often than they occur.
Cycloheximide cs: Cycloheximide Counterscreen for Small Molecule Inhibitors of Shiga Toxin; cell reporter, cycloheximide protein synthesis inhibition counterscreen; max response, %; hit rate 12% among 300,000; AID 2314, 2010; in the data active = max response mostly above about 13%, no sharp cut-off; inactive = mostly below about 14%; also: read at 38.3 µM for the half of the compounds with a filed dose; 0% is about no effect
Tb PYK inh: qHTS of Trypanosoma Brucei Inhibitors | pyruvate kinase (Trypanosoma brucei), Q57TT1 | TbPYK enzyme, Kinase-Glo Plus ATP luminescence, 45 min | Potency, µM (top dose mostly 76.8 µM), without a hit: top-dose activity, negative = inhibition, actives largely listed as inhibitors | hit rate 0.12% among 410,000 | AID 624173, 2012; also: potency is read from the fitted curve at half-maximal effect; % is scaled to controls: 0 for no effect and ±100 for the full control effect; nearly all actives have a fitted effect of over 50% in size
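Assay buffer: 50 mM TEA pH 7.2, 100 mM KCl, 10 mM MgCl2, 0.05% BSA, 0.01% Tween-20. Pyruvate kinase from T. brucei plus substrate met compound, then ADP (130 uM final). Luminescence was read post 45 min RT.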
RE007 growth inh: qHTS Assay for Inhibitors of the HIV-1 protein Vpr; S. pombe RE007 Vpr strain, BacTiter-Glo ATP luminescence, 24 h; Potency, µM (highest dose often 92.2 µM), for the others: top-dose activity change, negative = less growth, most hits filed as inhibitors; hit rate 0.21% among 360,000; active = well fitted falling curve with a large enough effect; inconclusive = small, poorly fitted or top-dose-only effect; inactive = no such curve, though single readings can be large or run the other way; also: potency is read from the fitted curve at half-maximal effect; % is scaled to controls: 0 for no effect and ±100 for the full control effect; nearly all actives have a fitted effect of over 50% in size
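Fission yeast RE007 carrying one integrated HIV-1 vpr copy, seeded at OD 0.01 in PMG+AL medium with 23 nL pinned compound. Grown 24 h at 30 degrees; viability read by BacTiter-Glo luminescence after 5 min.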
LmPK inh: qHTS Assay for Inhibitors of Leishmania Mexicana Pyruvate Kinase (LmPK) | Potency, µM (top dose mostly 57.5 µM), without a hit: at the top dose activity change, negative = inhibition, most hits filed as inhibitors | Q27686 | purified LmPK, Kinase-Glo ATP luminescence, 1 h | hit rate 0.37% among 290,000 | AID 1721, 2009; also: potency is read from the fitted curve at half-maximal effect; % is scaled to controls: 0 for no effect and ±100 for the full control effect
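Purified LmPK (0.1 nM) converted ADP (0.1 mM) to ATP with PEP (0.5 mM) in imidazole buffer pH 7.2 with KCl and MgCl2, 1 h at room temperature. ATP was read by Kinase-Glo luminescence; data normalized to uninhibited and no-enzyme controls.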
Giardia FBPA inh: qHTS Assay for Inhibitors of Fructose-1,6-bisphosphate Aldolase from Giardia Lamblia. A8B2U2. purified Giardia FBPA. Potency, µM (top dose mostly 59.6 µM), for the others: at the highest dose activity, negative = inhibition, most hits filed as inhibitors. hit rate 0.71% among 290,000. AID 2451, 2010; also: potency is read from the fitted curve at half-maximal effect; % is scaled to controls: 0 for no effect and ±100 for the full control effect; nearly all actives have a fitted effect of over 55% in size
Target sequence (A8B2U2 whole entry, looked up): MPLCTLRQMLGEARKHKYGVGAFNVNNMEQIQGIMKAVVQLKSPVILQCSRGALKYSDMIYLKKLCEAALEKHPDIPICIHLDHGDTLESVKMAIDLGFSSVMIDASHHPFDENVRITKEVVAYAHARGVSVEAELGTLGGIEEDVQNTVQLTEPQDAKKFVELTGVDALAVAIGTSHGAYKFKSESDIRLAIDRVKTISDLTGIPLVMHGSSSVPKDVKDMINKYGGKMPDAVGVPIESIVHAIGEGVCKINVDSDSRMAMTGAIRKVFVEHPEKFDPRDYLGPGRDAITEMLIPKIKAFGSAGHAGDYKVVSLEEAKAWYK
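40 nM FBPA preincubated 10 min at RT with compound (up to 57.5 uM final), then substrate plus GAPDH/TPI/NAD/arsenate coupling and diaphorase/resazurin added. Fluorescence read after 20 min at RT, 525/598 nm.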
Shiga inhibitor: A qHTS for Small Molecule Inhibitors of Shiga Toxin; inhibition, % at 38.7 µM; AID 2315, 2010; Vero cells, Shiga toxin protein synthesis inhibition reporter; hit rate 9.2% among 290,000; in the data active = inhibition mostly above about 28%, no sharp cut-off; inactive = mostly below about 43%; also: 0% is about no effect
* marks the source's active call; other numbers are inactive results; ? = inconclusive; . = no result given; [ ] = dose if it differs, or a comment. Unless noted, calls follow the shape of the dose curve; as a rule, active = well fitted curve in the direction sought with a large enough effect; inconclusive = small, poorly fitted or top-dose-only effect, or another doubt; inactive = no such curve, though single readings can be large; an effect the other way counts as inactive or inconclusive.

SMILES	Cycloheximide cs	Tb PYK inh	RE007 growth inh	LmPK inh	Giardia FBPA inh	Shiga inhibitor
Cc1c(OCc2ccccc2)c(=O)ccn1Cc1ccccc1	11*	-2%	0%	-1%	1%	32
CCNc1ccc2c(Cl)cc(=O)oc2c1	19*	14%	-29%	6%	-5%	22
COc1cccc(C2CCCN2Cc2nc(-c3sccc3C)oc2C)c1 (configuration not stated)	1	-2%	5%	8%	-1%	-3
O=C(NCCc1ccccc1)c1ccccc1SCC(=O)N1CCCC1	27*	6%	-8%	-1%	14%	97*
COc1ccc(OC)c(NC(=O)C2=C(C)C(=O)OC23CCN(C(C)C)CC3)c1	.	-11%	.	.	.	.
O=C(NC1CCCCC1)c1cc(-c2cccc(Cl)c2)on1	27*	-2%	-1%	-4%	4%	39*
O=C(NCCc1ccccc1)c1cnc2sccn2c1=O	43*	-2%	2%	4%	-2%	93*
O=C(Oc1ccc2ccccc2c1Cl)N1CCCC1	38*	-6%	-16%	-4%	-4%	59*
COc1ccc(C=O)cc1CSc1nnc(COc2cccc3cccnc23)o1	-1	-3%	-24%	-3%	-2%	0
Cc1cc(C(=O)CSc2nc3ccccc3n2CCC#N)c(C)n1Cc1cccs1	46*	-2%	0%	2%	-6%	55*
O=C(CSc1ncccn1)N/N=C/c1ccc2c(c1)OCO2	34*	0%	-1%	-1%	8%	25
O=C(Nc1ccc(Cl)cc1[N+](=O)[O-])c1ccc2c(c1)OCCO2	40*	2%	4%	-1%	3%	67*
CCOC(=O)c1sc(=S)n(-c2ccc(F)c(F)c2)c1N	-2	-28%	-2%	5%	2%	12
CCN(c1cc(C)cc(C)c1)S(=O)(=O)c1nnc(NC(=O)c2cccc(F)c2)s1	.	-4%	.	.	.	.
COC(=O)c1sc(NC(=O)COc2cccc3ccccc23)nc1C	-2	3%	4%	2%	6%	-15
Cc1cc(C)c2c(=O)cc(C(=O)Nc3ccc(C)c(Cl)c3)oc2c1	.	3%	.	.	.	.
CCN(CC)S(=O)(=O)c1cccc(C(=O)N[C@H](C(=O)Nc2nc3ccc(F)cc3s2)C(C)C)c1	40*	-5%	-13%	3%	0%	104*
CCOC(=O)C1(Cc2cccc(OC)c2)CCN(C2CCOCC2)CC1	33*	-4%	1%	2%	-15%	82*
Cc1ccc(-c2ccc(/C=C/C(=O)c3ccccc3)o2)cc1	26*	-5%	.	-15%	-4%	28
CC(O)(c1ccccc1)c1nc(-c2cccc(C(F)(F)F)c2)cs1 (configuration not stated)	.	-2%	?	.	.	.
CN(C)c1ccc(/C=C/C(=O)c2ccc3c(c2)OCO3)cc1	.	-24%	?	.	.	.
O=C(N/N=C/c1ccc(F)cc1)c1cc[n+]([O-])cc1	18*	-2%	-15%	-4%	-15%	61*
Cc1ccc(Nc2nc3ccccc3n3cnnc23)cc1C	37*	-1%	-4%	3%	-6%	31*
O=C(Nc1ccc(-c2nc3ccccc3o2)c(O)c1)c1ccccc1	.	-11%	.	.	.	.
Fc1ccccc1Nc1n[nH]c(=S)s1	26*	?	-7%	2%	-22%	69*
SMILES	Cycloheximide cs	Tb PYK inh	RE007 growth inh	LmPK inh	Giardia FBPA inh	Shiga inhibitor
Cc1ccc2cc(NC(=O)c3cccc(F)c3)ccc2n1	39*	-1%	-16%	-23%	-21%	75*
COc1ccccc1N1CCN(S(=O)(=O)c2c(C)nc3sccn3c2=O)CC1	.	1%	.	.	.	.
COc1ccc(C2N=C(c3ccccc3)NO2)cc1OC (configuration not stated)	22*	4%	2%	2%	-9%	87*
NC1=NC(=O)/C(=C/c2ccc(Br)cc2)S1	7	0%	-2%	7%	-4%	.
O=C(NCc1nc(-c2ccccc2)no1)c1ccco1	.	-2%	.	.	.	.
COc1ccc(N2C(=O)CC(N3CCCCC3)C2=O)cc1 (configuration not stated)	9	-3%	18µM*	4%	6%	6
CC(=O)N1N=C(c2ccccc2)CC1c1ccccc1 (configuration not stated)	1	6%	-12%	-6%	11%	-11
CC(C)C(=O)Nc1nnc(SCC(=O)NC2CCCC2)s1	-4	-2%	5%	0%	4%	22
CC1=[N+](C)c2c(ccc3cccnc23)C1(C)C	-1	-1%	?	-6%	2µM*	1
Cc1ccc(/C=N/NC(=O)C[n+]2ccccc2)s1	5	3%	5%	2%	1%	5
O=[N+]([O-])c1ccc(O)c(C=Nc2cccc3ccccc23)c1	-3	-1%	-22%	-4%	-5%	-3
COc1ccc(-c2nc(=S)[nH][nH]2)cc1OC	-2	?	12%	0%	-19%	16
NC(Cc1cc(I)c(Oc2cc(I)c(O)c(I)c2)c(I)c1)C(=O)O (configuration not stated)	.	.	.	.	-1%	.
NC1=NC(=O)C2(COC(c3cccnc3)OC2)S1 (configuration not stated)	2	-13%	6%	9%	2%	-10
C/C(N)=C(/C#N)C(=O)COC(=O)c1cc2c(s1)CCC(C)C2 (configuration not stated)	68*	-20%	21%	9%	-6%	93*
Cc1ccc2nc3nc4ccc[nH]c4cc3c2c1	.	.	.	.	-7%[12.9 µM]	.
Cc1cccc(NC(=S)NC(=O)c2ccc(-c3ccccc3)cc2)n1	26*	2%	-14%	-1%	-1%	37*
c1ccc2c(CCC3CCNCC3)c[nH]c2c1	.	5%	.	.	.	.
O=C(/C=C/c1cccc([N+](=O)[O-])c1)OCC(=O)N1CCCCC1	.	-7%	1%	.	.	.
Cc1[nH]n(-c2ccc(Br)cc2)c(=O)c1/C=N/NC(=O)c1ccccc1	28*	5%	-1%	-5%	2%	92*
COc1ccc(-c2ccc(C(=O)C3CC3)cc2)cc1	16*	6%	2%	-12%	4%	65*
CCn1cc(/C=C(\NC(=O)c2cc(OC)c(OC)c(OC)c2)C(=O)NCCCn2ccnc2)c2ccccc21	.	-1%	.	.	.	.
COc1cc(/C=C/c2ccc3cccc(O)c3n2)ccc1O	55*	2%	.	5%	-9%	68*
COc1nc(-c2ccc(Cl)cc2)nnc1C	15*	2%	-8%	-14%	-18%	10
CCCN1CCN(CC2=C(C(=O)OCC)C(c3ccc(Cl)cc3)NC(=O)N2)CC1 (configuration not stated)	.	5%	.	.	.	.
COc1ccc2nc(N3CCCC(C(=O)NCCc4ccc(OC)c(OC)c4)C3)sc2c1 (configuration not stated)	17*	3%	-8%	6%	8%	95*
C[C@H](CO)N1C[C@H](C)[C@@H](CN(C)C(=O)C2CCOCC2)Oc2ncc(Br)cc2C1=O	.	1%	-12%	.	.	.
